DT40 TDP1 no CPT = qHTS for Inhibitors of human tyrosyl-DNA phosphodiesterase 1 (TDP1): qHTS in cells in absence of CPT | DT40 Tdp1-/- hTDP1 cells, no CPT, ATP luminescence, 48 h | Potency, µM (series often up to 46.2 µM), for the others: at the highest dose activity change, negative = growth inhibition, hits mostly inhibitors | 15% of 420,000 active; further: potency means the concentration at half of the fitted maximal effect; on the % scale 0 is the no-effect control and ±100 the full control effect; nearly all actives have a fitted effect of over 55% in size
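Seeded 400 DT40-hTDP1 cells/well (vehicle DMSO, no 20 nM CPT); pinned compounds; ≥48 hr at 37 °C; CellTiter-Glo luminescence as viability measure.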
IL-1B inflam inh = blocks inflammasome-driven IL-1 beta release; THP-1 LPS/ATP IL-1B secretion, AlphaLISA, 16 h; stronger effect = lower value; activity change, % at 57.5 µM; 4.7% of 360,000 active; AID 743279; in the data active means activity change below about -50%; inconclusive means mostly about -30% to -49%; further: on the % scale 0 is the no-effect control and ±100 the full control effect
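Secreted IL-1B measured by AlphaLISA bead assay after 16 h compound exposure of THP-1 cells; compounds (final up to 57.5 uM) added 1 h before LPS (250 ng/mL) and ATP (1.25 mM) stimulation; lower signal means less secretion.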
ClpP mod = qHTS Assay for Activators of ClpP | purified B. subtilis ClpP, FRET peptide cleavage, 20 min | 1.9% of 340,000 active | Potency, µM (doses to about 57.5 µM), for the others: at the highest dose activity change, negative = active; active means well fitted falling curve with a large enough effect; inconclusive means small, poorly fitted or top-dose-only effect; inactive means no such curve, though single readings can be large or run the other way; further: potency means the concentration at half of the fitted maximal effect; the source files actives as falling curves though it sought activators and does not explain the sign; nearly all actives have a fitted effect of over 65% in size
Target sequence (P80244 whole entry, looked up): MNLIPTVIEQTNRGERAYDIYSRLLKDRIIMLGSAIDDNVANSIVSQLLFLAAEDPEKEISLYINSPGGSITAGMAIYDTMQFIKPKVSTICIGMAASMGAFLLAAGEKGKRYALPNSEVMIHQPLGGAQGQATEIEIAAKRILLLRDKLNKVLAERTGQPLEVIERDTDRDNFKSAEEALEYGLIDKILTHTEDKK
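Buffer: 100 mM Tris/HCl pH8, 100 mM KCl, 0.05% low protease BSA, 2.5% glycerol, 0.01% Tween-20. ClpP 10 microg/mL final; 20 min RT; delta FRET normalized to ADEP and DMSO controls.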
DT40 TDP1 CPT = DT40-hTDP1 cell growth loss with CPT | 12% of 420,000 active | chicken DT40 Tdp1-/-;hTDP1 cells + 20 nM CPT, ATP luminescence, 48 h | Potency, µM (top dose mostly 46.2 µM), without a hit: at the top dose activity change, negative = growth inhibition, most hits filed as inhibitors; further: potency means the concentration at half of the fitted maximal effect; on the % scale 0 is the no-effect control and ±100 the full control effect; nearly all actives have a fitted effect of over 55% in size
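Chicken DT40 Tdp1-/- cells complemented with human TDP1, 400 cells/well, exposed to compounds plus 20 nM camptothecin for at least 48 h at 37 C; viability read as ATP content by CellTiter-Glo luminescence.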
D3 antag = D3 dopamine receptor (human) antagonism; P35462; D3R cells, DiscoveRx beta-arrestin luminescence, antagonist mode; stronger effect = lower value; max response, negative = inhibition, %; 2.5% of 360,000 active; AID 652054; in the data active means max response below about -50%; inconclusive means no clear call, values can overlap the other calls; further: on the % scale 0 is the no-effect control and ±100 the full control effect
Target sequence (P35462 whole entry, looked up): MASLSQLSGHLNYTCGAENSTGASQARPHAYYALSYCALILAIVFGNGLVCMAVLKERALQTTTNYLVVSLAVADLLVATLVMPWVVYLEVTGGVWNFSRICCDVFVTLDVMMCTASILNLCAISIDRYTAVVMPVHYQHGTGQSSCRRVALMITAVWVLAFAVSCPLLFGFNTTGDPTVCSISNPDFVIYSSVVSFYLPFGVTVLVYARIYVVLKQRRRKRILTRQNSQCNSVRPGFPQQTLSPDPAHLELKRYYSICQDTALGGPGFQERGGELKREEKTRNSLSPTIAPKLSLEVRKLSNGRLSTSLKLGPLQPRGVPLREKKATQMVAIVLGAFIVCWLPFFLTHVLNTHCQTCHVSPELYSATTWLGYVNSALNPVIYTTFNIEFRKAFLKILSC
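Cells plated overnight at 1500 cells/well, then exposed to library compounds with dopamine controls for 90 minutes at 37 degrees C. DiscoveRx reagent added for 30–60 minutes at room temperature; luminescence read, quantitative HTS format.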
DRD3 agonist = D3 dopamine receptor (human) agonism; D3R DiscoveRx beta-arrestin cells, luminescence, 90 min; max activation, %; 0.58% of 410,000 active; in the data active means max activation above about 30%; further: 0% is about no effect
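Cells at 1500/well, incubated overnight, then treated with pinned compounds (dopamine as control) for 90 min at 37 degrees C. DiscoveRx reagent added for 30 - 60 minutes at room temperature; luminescence read.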
Numbers without * were called inactive; ? = inconclusive; / = not tested or not shown. An excerpt weighted towards active compounds, which were near 21% of everything screened. Unless noted, the call rests on the fitted dose curve; in most records, active means well fitted inhibition curve with a large enough effect; inconclusive means small, poorly fitted or top-dose-only effect; inactive means flat fitted curve, though single readings scatter.

SMILES	DT40 TDP1 no CPT	IL-1B inflam inh	ClpP mod	DT40 TDP1 CPT	D3 antag	DRD3 agonist
Cc1ccc2onc(CC(=O)O)c2c1	-6%	-1	-1%	-8%	0	-2
CN1C(=O)/C(=C2\SC(N3CCCCCC3)=NC2=O)c2ccccc21	?	-15	-3%	?	-67*	2
COc1ccc(-c2cc(C(=O)NNC(=O)c3csc(N4CCOCC4)n3)c3ccccc3n2)cc1	?	-15	?	-26%	-7	4
CCN(C[C@H]1N[C@@](Cc2ccccc2)(C(=O)OC)[C@H]2C(=O)N(Cc3ccccc3)C(=O)[C@@H]12)C(=O)Nc1ccc(Cl)cc1	18µM*	-13	1%	?	-27	0
S=C1NC[C@H](Cc2cccc3ccccc23)N1CC1CCCCC1	23µM*	18	-2%	?	-28	-5
Cc1ccc2nc3n(c2c1)CCCN3	-17%	20	-3%	0%	-59*	0
COc1ccc(-n2cc(-c3ccccc3)c3c(NC4CCCCC4)ncnc32)cc1	12µM*	/	?	?	/	5
O=C(c1ccco1)N1CCC2(CCCN(Cc3ccccc3)C2)CC1	?	/	/	-4%	/	/
COc1ccc2c(c1)c1c(c(=O)n(-c3ccc(C)cc3)c(=O)n1CC(=O)N1CCCC1)n2C	21µM*	/	4%	16µM*	/	-13
CCOC(=O)c1ccc(-c2c(-c3cc(OC)c(OC)c(OC)c3)noc2C)cc1F	1µM*	42	-8%	1.6µM*	-5	-13
COc1ccc(N2CCN(S(=O)(=O)c3cn(C)cn3)CC2)cc1	26%	9	-3%	0%	4	-1
COc1ccc(NC(=O)CCc2c(C)nn(-c3ccc(N4CCCCC4)nn3)c2C)cc1Cl	?	/	-4%	?	/	5
CCc1cccc(NS(=O)(=O)c2ccc3c(c2)NC(=O)C(C)S3)c1 (stereo unspecified)	?	-10	0%	21µM*	3	4
Cc1ccccc1Cn1cc(CCC(=O)NCc2cccc(Br)c2)c2ccccc21	?	/	-23%	?	/	-6
Cn1c(=O)n(Cc2ccc(F)cc2)c(=O)c2c1nc1n2CCCN1C1CCCCC1	21µM*	-18	-2%	23µM*	-99*	1
CC(C)N(C)CCOC(=O)c1ccccc1Cl	1%	16	7%	-20%	4	-8
Cc1cccc(Nc2ncc(NC(=O)c3cccc(F)c3)c(Nc3cccc(C)c3)n2)c1	5.8µM*	/	-5%	7.3µM*	/	-4
Cc1oc2ccc(O)cc2c1C(=O)c1ccc(Br)cc1	?	-20	0%	-24%	-7	1
Cc1ccc2[nH]c(CSc3nnc(NC(=O)COc4ccccc4F)s3)cc(=O)c2c1	?	/	-7%	?	/	-2
Cc1[nH]c2ccccc2c1C=NNC(=O)c1cc(-c2cccnc2)nc2ccccc12	7.3µM*	22	-2%	13µM*	-4	0
CCCN(CCC)C(=O)Cn1c(=O)n(-c2ccc(CC)cc2)c(=O)c2ccc(C(=O)NCCc3ccccc3)cc21	7.3µM*	/	-12%	12µM*	/	2
CCCCN(C)CCNC(=S)Nc1ccc2nc(N3CCN(CC)CC3)cc(C)c2c1	?	-63*	-3%	?	?	-39
CCOC(=O)c1ccc(NC(=O)c2ccccc2)cc1	-15%	?	0%	-14%	-7	-17
COc1cc2c(cc1NC(=O)COc1ccc(Br)cc1)oc1ccccc12	?	/	?	?	/	1
COc1cccc(C(=O)Nc2cc(-c3ccccc3)nn2-c2ccccc2)c1	?	/	-6%	?	/	12
SMILES	DT40 TDP1 no CPT	IL-1B inflam inh	ClpP mod	DT40 TDP1 CPT	D3 antag	DRD3 agonist
C/C(=N/Nc1ccc(F)cc1)c1ccc(Cl)s1	0%	7	1%	-2%	10	0
COc1ccc(Cl)cc1NC(=O)CN1CCCC1	-3%	-1	/	1%	?	-17
COc1ccc(OC)c(CNC(=O)CCCn2ccc3cc(S(=O)(=O)N4CCCC4)ccc32)c1	?	2	-4%	15µM*	2	1
Oc1ccc(C(c2nnnn2C2CCCC2)N2CCc3ccccc3C2)cc1 (stereo unspecified)	21µM*	7	-1%	?	?	-14
COc1ccc(NC(=O)CSc2nc3nc(C)c(Cc4ccccc4Cl)c(C)n3n2)cc1OC	?	/	-10%	?	/	-4
CC(C)OCCCNC(=O)c1ccc(NC(=O)C2=CSCCO2)cc1	16%	14	0%	0%	3	-10
COc1ccc(/C=N/Nc2nc3ccccc3[nH]2)cc1OC	?	-75*	-7%	?	11	3
Cc1nc2ccccc2n(CC(=O)Nc2cc(Cl)cc(Cl)c2)c1=O	15µM*	13	/	9.2µM*	0	-6
COc1ccccc1CN1CCN(Cc2nc(-c3ccc(C)cc3)oc2C)CC1	?	0	-7%	21µM*	-17	-25
O=C(Nc1ccc(S(=O)(=O)NC2=NCCCCC2)cc1)c1ccc(Cl)c([N+](=O)[O-])c1	23µM*	-96*	1%	?	-26	-1
CCCN1C(=O)SC(CC(=O)Nc2ccccc2C)C1=O (stereo unspecified)	?	32	-4%	?	-10	2
Cc1cc(C)nc(-n2nc(C)c3c2NC(=O)CC3c2cccc(O)c2)n1 (stereo unspecified)	?	/	0%	?	/	4
O=C(Cc1cccs1)N(c1ccc(F)cc1)C1(C(=O)NC2CCCCC2)CCCC1	23µM*	0	1%	?	-8	1
O=C(NCCC1=CCCCC1)c1ccc(Br)o1	9.2µM*	5	-1%	8.2µM*	19	1
Oc1ccc(N2CCN(C(c3cccnc3)c3nnnn3Cc3ccccc3)CC2)cc1 (stereo unspecified)	18µM*	5	2%	?	56	29
COc1ccc(NC(=S)NC(NC(C)=O)C(Cl)(Cl)Cl)c([N+](=O)[O-])c1 (stereo unspecified)	-19%	-54*	/	3%	-18	-3
CCOc1c2ccc(C(=O)N[C@H](C)C3CCCCC3)cc2nn1CCOC	1µM*	42	4%	1.8µM*	0	5
COc1cccc(/C=N/n2c(SC)nnc2-c2ccccc2)c1O	16µM*	40	-1%	10µM*	-8	-7
CSc1nnc(C)c(/C=C/Nc2ccc(C)cc2)n1	18µM*	-1	-1%	-15%	?	-8
